# In the supplement of paper PMC4466140:
# How the values were obtained:
# Assay in all cases: SPOT peptide array binding signal intensity (averaged, normalized) (arbitrary units (background-subtracted, floor 0; scale differs between SH3 domains)); higher = stronger binding of the SH3 domain to the peptide
# SpBzz1-D2 = target: SpBzz1-D2
# Outline: (§1)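 Detection of bound protein relied on anti-GST antibody, an HRP anti-mouse secondary and luminol, with imaging and quantification in Genespotter. The bound protein was GST-fused SH3 domains from four yeast species, incubated at 10 μg/ml overnight at 4°C in TBS-based blocking buffer on cellulose membranes carrying synthetic 15-mer peptides with cysteines replaced by serines. Binding signal is normalized, background-subtracted spot intensity averaged over replicates, in arbitrary units that differ between domains.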
# SpCyk3 = target: SpCyk3
# Outline: as §1
# SpHof1 = target: SpHof1
# Outline: as §1
# SpHof1-2 = target: SpHof1-2
# Outline: as §1
# SpHof1-3 = target: SpHof1-3
# Outline: as §1
# SpHse1 = target: SpHse1
# Outline: as §1
# SpLsb1 = target: SpLsb1
# Outline: as §1
# SpLsb4 = target: SpLsb4
# Outline: as §1
# SpMyo1 = target: SpMyo1
# Outline: as §1
# SpNbp2 = target: SpNbp2
# Outline: as §1
# SpPex13 = target: SpPex13
# Outline: as §1
# SpRvs167 = target: SpRvs167
# Outline: as §1
# SpSla1-D1-D2 = target: SpSla1-D1-D2
# Outline: as §1
# SpSla1-D3 = target: SpSla1-D3
# Outline: as §1
# AgAbp1 = target: AgAbp1
# Outline: as §1
# AgBbc1 = target: AgBbc1
# Outline: as §1
# AgBem1-D1 = target: AgBem1-D1
# Outline: as §1
# AgBzz1-D1 = target: AgBzz1-D1
# Outline: as §1
# AgBzz1-D2 = target: AgBzz1-D2
# Outline: as §1
# AgCyk3 = target: AgCyk3
# Outline: as §1
# AgFus1 = target: AgFus1
# Outline: as §1
# AgHof1 = target: AgHof1
# Outline: as §1
# AgHse1 = target: AgHse1
# Outline: as §1
# AgLsb1 = target: AgLsb1
# Outline: as §1
# AgLsb4 = target: AgLsb4
# Outline: as §1
# AgMyo5 = target: AgMyo5
# Outline: as §1
# AgNbp2 = target: AgNbp2
# Outline: as §1
# AgRvs167 = target: AgRvs167
# Outline: as §1
# AgSho1 = target: AgSho1
# Outline: as §1
# AgSla1-D1-D2 = target: AgSla1-D1-D2
# Outline: as §1
# AgSla1-D3 = target: AgSla1-D3
# Outline: as §1
# CaAbp1-D1 = target: CaAbp1-D1
# Outline: as §1
# CaAbp1-D2 = target: CaAbp1-D2
# Outline: as §1
# CaBbc1 = target: CaBbc1
# Outline: as §1
# CaBem1-D1 = target: CaBem1-D1
# Outline: as §1
# CaBzz1-D1 = target: CaBzz1-D1
# Outline: as §1
# CaBzz1-D2 = target: CaBzz1-D2
# Outline: as §1
# CaCyk3 = target: CaCyk3
# Outline: as §1
# CaFus1 = target: CaFus1
# Outline: as §1
# CaHof1 = target: CaHof1
# Outline: as §1
# CaHse1 = target: CaHse1
# Outline: as §1
# CaLsb1 = target: CaLsb1
# Outline: as §1
# CaLsb4 = target: CaLsb4
# Outline: as §1
# CaMyo5 = target: CaMyo5
# Outline: as §1
# CaNbp2 = target: CaNbp2
# Outline: as §1
# CaRvs167 = target: CaRvs167
# Outline: as §1
# CaRvs167-3 = target: CaRvs167-3
# Outline: as §1
# CaSho1 = target: CaSho1
# Outline: as §1
# CaSla1-D1-D2 = target: CaSla1-D1-D2
# Outline: as §1
# CaSla1-D3 = target: CaSla1-D3
# Outline: as §1
# ScAbp1 = target: ScAbp1
# Outline: as §1
# ScBbc1 = target: ScBbc1
# Outline: as §1
# ScBem1-D1 = target: ScBem1-D1
# Outline: as §1
# ScBzz1-D1 = target: ScBzz1-D1
# Outline: as §1
# ScBzz1-D2 = target: ScBzz1-D2
# Outline: as §1
# ScCyk3 = target: ScCyk3
# Outline: as §1
# ScFus1 = target: ScFus1
# Outline: as §1
# ScHof1 = target: ScHof1
# Outline: as §1
# ScHse1 = target: ScHse1
# Outline: as §1
# ScLsb1 = target: ScLsb1
# Outline: as §1
# ScLsb2 = target: ScLsb2
# Outline: as §1
# ScLsb3 = target: ScLsb3
# Outline: as §1
# ScLsb4 = target: ScLsb4
# Outline: as §1
# ScMyo3 = target: ScMyo3
# Outline: as §1
# ScMyo5 = target: ScMyo5
# Outline: as §1
# ScNbp2 = target: ScNbp2
# Outline: as §1
# ScPex13 = target: ScPex13
# Outline: as §1
# ScRvs167 = target: ScRvs167
# Outline: as §1
# ScSho1 = target: ScSho1
# Outline: as §1
# ScSla1-D1-D2 = target: ScSla1-D1-D2
# Outline: as §1
# ScSla1-D3 = target: ScSla1-D3
# Outline: as §1
# SpAbp1-D1 = target: SpAbp1-D1
# Outline: as §1
# SpBbc1 = target: SpBbc1
# Outline: as §1
# SpBzz1-D1 = target: SpBzz1-D1
# Outline: as §1
binder,measurement,setting,value
MFLISPPASPPPEFD,SPOT peptide array binding signal intensity,SpBzz1-D2,≤ 0
same,SPOT peptide array binding signal intensity,SpCyk3,4
same,SPOT peptide array binding signal intensity,SpHof1,7.5
same,SPOT peptide array binding signal intensity,SpHof1-2,8.25
same,SPOT peptide array binding signal intensity,SpHof1-3,≤ 0
same,SPOT peptide array binding signal intensity,SpHse1,103
same,SPOT peptide array binding signal intensity,SpLsb1,≤ 0
same,SPOT peptide array binding signal intensity,SpLsb4,49
same,SPOT peptide array binding signal intensity,SpMyo1,1430
same,SPOT peptide array binding signal intensity,SpNbp2,9
same,SPOT peptide array binding signal intensity,SpPex13,2.5
same,SPOT peptide array binding signal intensity,SpRvs167,≤ 0
same,SPOT peptide array binding signal intensity,SpSla1-D1-D2,≤ 0
same,SPOT peptide array binding signal intensity,SpSla1-D3,≤ 0
APPLPPTAPPPPSLP,SPOT peptide array binding signal intensity,AgAbp1,≤ 0
same,SPOT peptide array binding signal intensity,AgBbc1,≤ 0
same,SPOT peptide array binding signal intensity,AgBem1-D1,≤ 0
same,SPOT peptide array binding signal intensity,AgBzz1-D1,≤ 0
same,SPOT peptide array binding signal intensity,AgBzz1-D2,3
same,SPOT peptide array binding signal intensity,AgCyk3,≤ 0
same,SPOT peptide array binding signal intensity,AgFus1,≤ 0
same,SPOT peptide array binding signal intensity,AgHof1,116
same,SPOT peptide array binding signal intensity,AgHse1,13
same,SPOT peptide array binding signal intensity,AgLsb1,≤ 0
same,SPOT peptide array binding signal intensity,AgLsb4,3
same,SPOT peptide array binding signal intensity,AgMyo5,2800
same,SPOT peptide array binding signal intensity,AgNbp2,≤ 0
same,SPOT peptide array binding signal intensity,AgRvs167,≤ 0
same,SPOT peptide array binding signal intensity,AgSho1,≤ 0
same,SPOT peptide array binding signal intensity,AgSla1-D1-D2,2
same,SPOT peptide array binding signal intensity,AgSla1-D3,0.5
same,SPOT peptide array binding signal intensity,CaAbp1-D1,≤ 0
same,SPOT peptide array binding signal intensity,CaAbp1-D2,≤ 0
same,SPOT peptide array binding signal intensity,CaBbc1,≤ 0
same,SPOT peptide array binding signal intensity,CaBem1-D1,1
same,SPOT peptide array binding signal intensity,CaBzz1-D1,≤ 0
same,SPOT peptide array binding signal intensity,CaBzz1-D2,≤ 0
same,SPOT peptide array binding signal intensity,CaCyk3,≤ 0
same,SPOT peptide array binding signal intensity,CaFus1,≤ 0
same,SPOT peptide array binding signal intensity,CaHof1,≤ 0
same,SPOT peptide array binding signal intensity,CaHse1,≤ 0
same,SPOT peptide array binding signal intensity,CaLsb1,≤ 0
same,SPOT peptide array binding signal intensity,CaLsb4,≤ 0
same,SPOT peptide array binding signal intensity,CaMyo5,2460
same,SPOT peptide array binding signal intensity,CaNbp2,7.5
same,SPOT peptide array binding signal intensity,CaRvs167,0.167
same,SPOT peptide array binding signal intensity,CaRvs167-3,2.5
same,SPOT peptide array binding signal intensity,CaSho1,8
same,SPOT peptide array binding signal intensity,CaSla1-D1-D2,≤ 0
same,SPOT peptide array binding signal intensity,CaSla1-D3,≤ 0
same,SPOT peptide array binding signal intensity,ScAbp1,0.5
same,SPOT peptide array binding signal intensity,ScBbc1,≤ 0
same,SPOT peptide array binding signal intensity,ScBem1-D1,0.5
same,SPOT peptide array binding signal intensity,ScBzz1-D1,≤ 0
same,SPOT peptide array binding signal intensity,ScBzz1-D2,≤ 0
same,SPOT peptide array binding signal intensity,ScCyk3,2
same,SPOT peptide array binding signal intensity,ScFus1,≤ 0
same,SPOT peptide array binding signal intensity,ScHof1,212
same,SPOT peptide array binding signal intensity,ScHse1,≤ 0
same,SPOT peptide array binding signal intensity,ScLsb1,≤ 0
same,SPOT peptide array binding signal intensity,ScLsb2,≤ 0
same,SPOT peptide array binding signal intensity,ScLsb3,≤ 0
same,SPOT peptide array binding signal intensity,ScLsb4,4
same,SPOT peptide array binding signal intensity,ScMyo3,3490
same,SPOT peptide array binding signal intensity,ScMyo5,3170
same,SPOT peptide array binding signal intensity,ScNbp2,0.5
same,SPOT peptide array binding signal intensity,ScPex13,≤ 0
same,SPOT peptide array binding signal intensity,ScRvs167,≤ 0
same,SPOT peptide array binding signal intensity,ScSho1,≤ 0
same,SPOT peptide array binding signal intensity,ScSla1-D1-D2,≤ 0
same,SPOT peptide array binding signal intensity,ScSla1-D3,0.5
same,SPOT peptide array binding signal intensity,SpAbp1-D1,≤ 0
same,SPOT peptide array binding signal intensity,SpBbc1,1
same,SPOT peptide array binding signal intensity,SpBzz1-D1,525
same,SPOT peptide array binding signal intensity,SpBzz1-D2,≤ 0
same,SPOT peptide array binding signal intensity,SpCyk3,1
same,SPOT peptide array binding signal intensity,SpHof1,≤ 0
same,SPOT peptide array binding signal intensity,SpHof1-2,4
same,SPOT peptide array binding signal intensity,SpHof1-3,0.5
same,SPOT peptide array binding signal intensity,SpHse1,10.5
same,SPOT peptide array binding signal intensity,SpLsb1,≤ 0
same,SPOT peptide array binding signal intensity,SpLsb4,≤ 0
same,SPOT peptide array binding signal intensity,SpMyo1,2050
same,SPOT peptide array binding signal intensity,SpNbp2,6.5
same,SPOT peptide array binding signal intensity,SpPex13,≤ 0
same,SPOT peptide array binding signal intensity,SpRvs167,24.3
same,SPOT peptide array binding signal intensity,SpSla1-D1-D2,≤ 0
same,SPOT peptide array binding signal intensity,SpSla1-D3,≤ 0
NPTKSPPPPPSPSTM,SPOT peptide array binding signal intensity,AgAbp1,≤ 0
same,SPOT peptide array binding signal intensity,AgBbc1,≤ 0
same,SPOT peptide array binding signal intensity,AgBem1-D1,26
same,SPOT peptide array binding signal intensity,AgBzz1-D1,126
same,SPOT peptide array binding signal intensity,AgBzz1-D2,63.5
same,SPOT peptide array binding signal intensity,AgCyk3,≤ 0
same,SPOT peptide array binding signal intensity,AgFus1,≤ 0
same,SPOT peptide array binding signal intensity,AgHof1,7
same,SPOT peptide array binding signal intensity,AgHse1,16
same,SPOT peptide array binding signal intensity,AgLsb1,1.25
same,SPOT peptide array binding signal intensity,AgLsb4,≤ 0
same,SPOT peptide array binding signal intensity,AgMyo5,232
same,SPOT peptide array binding signal intensity,AgNbp2,≤ 0
same,SPOT peptide array binding signal intensity,AgRvs167,≤ 0
same,SPOT peptide array binding signal intensity,AgSho1,≤ 0
same,SPOT peptide array binding signal intensity,AgSla1-D1-D2,≤ 0
same,SPOT peptide array binding signal intensity,AgSla1-D3,128
same,SPOT peptide array binding signal intensity,CaAbp1-D1,7
same,SPOT peptide array binding signal intensity,CaAbp1-D2,≤ 0
same,SPOT peptide array binding signal intensity,CaBbc1,≤ 0
same,SPOT peptide array binding signal intensity,CaBem1-D1,5
same,SPOT peptide array binding signal intensity,CaBzz1-D1,3240
same,SPOT peptide array binding signal intensity,CaBzz1-D2,1620
same,SPOT peptide array binding signal intensity,CaCyk3,7.5
same,SPOT peptide array binding signal intensity,CaFus1,60
same,SPOT peptide array binding signal intensity,CaHof1,≤ 0
same,SPOT peptide array binding signal intensity,CaHse1,4
same,SPOT peptide array binding signal intensity,CaLsb1,0.5
same,SPOT peptide array binding signal intensity,CaLsb4,≤ 0
same,SPOT peptide array binding signal intensity,CaMyo5,48
